# Test results as given in article PMC7862700, “An all-to-all approach to the identification of sequence-specific readers for epigenetic DNA modifications on cytosine”.
# Tests used:
# Assay in all cases: DAPPL (digital affinity profiling via proximity ligation, sequencing); 10 mM Tris-HCl pH 7.5, 50 mM NaCl, 1 mM DTT, 4% glycerol, room temperature, 30 min; GST-TFs on glutathione beads, 16-mer random dsDNA library, 0.1% formaldehyde crosslink after washing; high values mean tight binding
# FLI1 = target: T1, FLI1 (Homo sapiens, UniProt Q01543 1-452); details: protein: recombinant; tags: N-terminal GST; dsDNA, one strand shown
# T1 sequence: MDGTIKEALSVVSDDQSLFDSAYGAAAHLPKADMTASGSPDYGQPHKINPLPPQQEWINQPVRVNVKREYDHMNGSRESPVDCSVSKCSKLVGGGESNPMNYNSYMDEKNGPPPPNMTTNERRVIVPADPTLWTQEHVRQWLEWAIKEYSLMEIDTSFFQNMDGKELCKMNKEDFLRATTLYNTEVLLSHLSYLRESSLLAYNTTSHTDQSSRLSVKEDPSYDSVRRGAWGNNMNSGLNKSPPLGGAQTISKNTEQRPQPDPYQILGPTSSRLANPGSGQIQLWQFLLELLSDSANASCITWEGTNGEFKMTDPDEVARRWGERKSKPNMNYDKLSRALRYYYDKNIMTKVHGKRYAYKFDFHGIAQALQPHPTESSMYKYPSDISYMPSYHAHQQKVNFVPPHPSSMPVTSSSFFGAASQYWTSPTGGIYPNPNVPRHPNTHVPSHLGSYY
# Procedure, shortened: (§1)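 After expression in yeast as GST fusions, human transcription factors were bound to glutathione beads, DNA-barcoded and mixed with a tag-only sample. The pools were incubated with 200 nmole of a 16-mer random double-stranded DNA library in Tris/NaCl/DTT/glycerol buffer (30 min, room temperature), washed and crosslinked with 0.1% formaldehyde. Proximity ligation with BsaI/T4 ligase ran for 1 h at 37 °C, before PCR amplification and sequencing on an Illumina NextSeq500. Binding signal is a hexamer's read frequency for a factor divided by its frequency for the tag-only sample.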
# ELK1 = target: T2, ELK1 (Homo sapiens, UniProt P19419 1-428); details: protein: recombinant; tags: N-terminal GST; dsDNA, one strand shown
# T2 sequence: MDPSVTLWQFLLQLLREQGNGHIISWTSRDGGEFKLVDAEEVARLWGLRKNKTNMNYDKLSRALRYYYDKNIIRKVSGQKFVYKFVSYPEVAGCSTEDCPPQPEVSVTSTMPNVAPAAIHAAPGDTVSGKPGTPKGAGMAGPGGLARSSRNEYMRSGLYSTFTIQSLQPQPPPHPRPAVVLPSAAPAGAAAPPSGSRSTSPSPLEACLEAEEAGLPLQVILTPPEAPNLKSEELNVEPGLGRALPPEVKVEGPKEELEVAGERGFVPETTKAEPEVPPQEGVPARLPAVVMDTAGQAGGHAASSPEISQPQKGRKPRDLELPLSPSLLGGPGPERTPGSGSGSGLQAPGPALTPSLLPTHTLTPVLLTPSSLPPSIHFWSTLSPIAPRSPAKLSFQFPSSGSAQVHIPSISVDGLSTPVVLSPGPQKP
# Procedure, shortened: as §1
# GABPA = target: T3, GABPA (Homo sapiens, UniProt Q06546 1-454); details: protein: recombinant; tags: N-terminal GST; dsDNA, one strand shown
# T3 sequence: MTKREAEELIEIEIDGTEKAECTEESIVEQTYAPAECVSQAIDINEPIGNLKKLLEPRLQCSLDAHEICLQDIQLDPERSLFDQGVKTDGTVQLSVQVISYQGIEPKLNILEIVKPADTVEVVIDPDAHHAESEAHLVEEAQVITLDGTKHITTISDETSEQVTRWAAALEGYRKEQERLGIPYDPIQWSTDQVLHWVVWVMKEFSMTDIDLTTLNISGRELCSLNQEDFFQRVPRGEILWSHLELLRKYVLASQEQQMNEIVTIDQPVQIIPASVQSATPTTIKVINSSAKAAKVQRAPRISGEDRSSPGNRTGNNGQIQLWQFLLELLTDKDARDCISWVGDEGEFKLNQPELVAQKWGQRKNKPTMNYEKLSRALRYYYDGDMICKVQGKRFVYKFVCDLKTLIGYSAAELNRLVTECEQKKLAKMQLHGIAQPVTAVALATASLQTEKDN
# Procedure, shortened: as §1
# ERG = target: T4, ERG (Homo sapiens, UniProt P11308 1-479); details: protein: recombinant; tags: N-terminal GST; dsDNA, one strand shown
# T4 sequence: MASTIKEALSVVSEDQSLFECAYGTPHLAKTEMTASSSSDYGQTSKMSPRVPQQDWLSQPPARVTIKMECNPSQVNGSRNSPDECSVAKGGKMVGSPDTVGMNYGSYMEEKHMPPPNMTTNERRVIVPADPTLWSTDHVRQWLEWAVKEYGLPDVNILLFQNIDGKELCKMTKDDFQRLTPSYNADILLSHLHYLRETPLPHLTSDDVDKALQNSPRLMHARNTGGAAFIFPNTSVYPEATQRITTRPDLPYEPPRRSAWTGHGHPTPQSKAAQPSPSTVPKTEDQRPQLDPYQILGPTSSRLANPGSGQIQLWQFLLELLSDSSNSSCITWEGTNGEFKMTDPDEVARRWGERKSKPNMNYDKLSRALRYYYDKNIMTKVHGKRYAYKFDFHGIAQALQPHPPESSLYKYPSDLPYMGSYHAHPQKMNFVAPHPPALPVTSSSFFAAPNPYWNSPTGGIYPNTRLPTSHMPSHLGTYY
# Procedure, shortened: as §1
# ELF1 = ELF1 (Homo sapiens, UniProt P32519 1-619); details: protein: recombinant; tags: N-terminal GST; dsDNA, one strand shown
# Chain of ELF1 (P32519 whole entry): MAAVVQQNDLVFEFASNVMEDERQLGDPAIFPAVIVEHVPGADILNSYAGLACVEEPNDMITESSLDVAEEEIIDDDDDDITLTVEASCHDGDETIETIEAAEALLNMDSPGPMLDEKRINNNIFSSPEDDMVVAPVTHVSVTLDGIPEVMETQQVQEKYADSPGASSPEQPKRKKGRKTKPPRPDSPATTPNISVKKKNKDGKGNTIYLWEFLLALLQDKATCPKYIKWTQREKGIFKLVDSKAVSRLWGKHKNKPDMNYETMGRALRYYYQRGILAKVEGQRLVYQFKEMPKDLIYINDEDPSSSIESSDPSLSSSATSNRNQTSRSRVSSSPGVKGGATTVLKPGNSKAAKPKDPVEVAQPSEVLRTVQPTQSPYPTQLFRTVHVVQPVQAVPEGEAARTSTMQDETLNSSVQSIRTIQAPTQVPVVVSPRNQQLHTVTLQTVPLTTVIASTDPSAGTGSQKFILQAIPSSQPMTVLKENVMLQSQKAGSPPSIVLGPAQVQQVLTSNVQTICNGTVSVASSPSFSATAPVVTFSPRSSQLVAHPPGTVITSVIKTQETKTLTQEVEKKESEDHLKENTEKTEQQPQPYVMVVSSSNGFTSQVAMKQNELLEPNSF
# Procedure, shortened: as §1
# EHF = target: T5, EHF (Homo sapiens, UniProt Q9NZC4 1-300); details: protein: recombinant; tags: N-terminal GST; dsDNA, one strand shown
# T5 sequence: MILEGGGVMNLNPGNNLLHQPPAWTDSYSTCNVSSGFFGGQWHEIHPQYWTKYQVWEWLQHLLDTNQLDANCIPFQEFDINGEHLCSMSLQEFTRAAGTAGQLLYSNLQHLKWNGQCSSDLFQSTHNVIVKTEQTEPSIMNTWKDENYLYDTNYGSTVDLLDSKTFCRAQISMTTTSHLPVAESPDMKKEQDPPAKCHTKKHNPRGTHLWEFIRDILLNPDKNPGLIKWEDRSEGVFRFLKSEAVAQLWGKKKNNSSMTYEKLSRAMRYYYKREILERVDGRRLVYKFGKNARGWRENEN
# Procedure, shortened: as §1
# SPI1 = SPI1 (Homo sapiens, UniProt P17947 1-270); details: protein: recombinant; tags: N-terminal GST; dsDNA, one strand shown
# Procedure, shortened: as §1
# SPIB = SPIB (Homo sapiens, UniProt Q01892 1-262); details: protein: recombinant; tags: N-terminal GST; dsDNA, one strand shown
# Chain of SPIB (Q01892 whole entry): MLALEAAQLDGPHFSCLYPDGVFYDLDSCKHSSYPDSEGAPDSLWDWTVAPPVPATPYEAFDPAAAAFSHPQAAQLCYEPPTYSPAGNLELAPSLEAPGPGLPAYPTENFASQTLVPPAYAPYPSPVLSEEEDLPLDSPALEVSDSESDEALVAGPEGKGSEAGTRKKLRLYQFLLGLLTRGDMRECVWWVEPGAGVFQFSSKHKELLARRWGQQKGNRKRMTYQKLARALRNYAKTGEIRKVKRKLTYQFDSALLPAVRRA
# Procedure, shortened: as §1
# ELK3 = target: T6, ELK3 (Homo sapiens, UniProt P41970 1-407); details: protein: recombinant; tags: N-terminal GST; dsDNA, one strand shown
# T6 sequence: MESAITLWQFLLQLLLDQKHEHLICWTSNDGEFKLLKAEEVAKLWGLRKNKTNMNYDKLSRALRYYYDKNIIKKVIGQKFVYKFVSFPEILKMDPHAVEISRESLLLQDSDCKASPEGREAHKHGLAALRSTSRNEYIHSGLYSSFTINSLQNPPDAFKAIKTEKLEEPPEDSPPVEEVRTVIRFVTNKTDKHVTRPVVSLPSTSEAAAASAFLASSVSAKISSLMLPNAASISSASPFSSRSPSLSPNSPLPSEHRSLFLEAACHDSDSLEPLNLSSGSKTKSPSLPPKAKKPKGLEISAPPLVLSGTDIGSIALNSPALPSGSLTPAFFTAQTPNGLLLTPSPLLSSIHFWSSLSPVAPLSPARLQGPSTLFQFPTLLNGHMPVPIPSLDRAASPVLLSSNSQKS
# Procedure, shortened: as §1
# FEV = target: T7, FEV (Homo sapiens, UniProt Q99581 1-238); details: protein: recombinant; tags: N-terminal GST; dsDNA, one strand shown
# T7 sequence: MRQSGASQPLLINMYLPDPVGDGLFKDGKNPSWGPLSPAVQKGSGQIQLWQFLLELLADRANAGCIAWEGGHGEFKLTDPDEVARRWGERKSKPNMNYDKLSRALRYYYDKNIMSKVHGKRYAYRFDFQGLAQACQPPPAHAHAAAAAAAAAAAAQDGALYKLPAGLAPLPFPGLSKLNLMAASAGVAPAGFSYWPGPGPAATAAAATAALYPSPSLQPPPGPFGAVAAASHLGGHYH
# Procedure, shortened: as §1
# ETV5 = ETV5 (Homo sapiens, UniProt P41161 1-510); details: protein: recombinant; tags: N-terminal GST; dsDNA, one strand shown
# Chain of ETV5 (P41161 whole entry): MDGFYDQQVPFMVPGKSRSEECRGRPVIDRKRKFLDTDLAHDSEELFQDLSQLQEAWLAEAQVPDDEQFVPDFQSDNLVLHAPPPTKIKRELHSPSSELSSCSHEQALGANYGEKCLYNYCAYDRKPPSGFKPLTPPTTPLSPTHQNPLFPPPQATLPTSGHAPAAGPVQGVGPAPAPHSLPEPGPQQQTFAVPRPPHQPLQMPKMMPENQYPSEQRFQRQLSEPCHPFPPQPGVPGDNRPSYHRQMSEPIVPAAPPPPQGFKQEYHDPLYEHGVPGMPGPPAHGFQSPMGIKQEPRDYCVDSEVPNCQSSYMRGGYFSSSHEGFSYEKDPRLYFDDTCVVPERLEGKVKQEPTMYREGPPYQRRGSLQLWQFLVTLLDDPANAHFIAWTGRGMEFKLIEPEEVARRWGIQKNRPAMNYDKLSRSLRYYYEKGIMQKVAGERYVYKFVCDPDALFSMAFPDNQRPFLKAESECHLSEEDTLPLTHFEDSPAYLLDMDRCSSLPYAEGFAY
# Procedure, shortened: as §1
# HSF1 = HSF1 (Homo sapiens, UniProt Q00613 1-529); details: protein: recombinant; tags: N-terminal GST; chain copies: 3; dsDNA, one strand shown
# Chain of HSF1 (Q00613 whole entry): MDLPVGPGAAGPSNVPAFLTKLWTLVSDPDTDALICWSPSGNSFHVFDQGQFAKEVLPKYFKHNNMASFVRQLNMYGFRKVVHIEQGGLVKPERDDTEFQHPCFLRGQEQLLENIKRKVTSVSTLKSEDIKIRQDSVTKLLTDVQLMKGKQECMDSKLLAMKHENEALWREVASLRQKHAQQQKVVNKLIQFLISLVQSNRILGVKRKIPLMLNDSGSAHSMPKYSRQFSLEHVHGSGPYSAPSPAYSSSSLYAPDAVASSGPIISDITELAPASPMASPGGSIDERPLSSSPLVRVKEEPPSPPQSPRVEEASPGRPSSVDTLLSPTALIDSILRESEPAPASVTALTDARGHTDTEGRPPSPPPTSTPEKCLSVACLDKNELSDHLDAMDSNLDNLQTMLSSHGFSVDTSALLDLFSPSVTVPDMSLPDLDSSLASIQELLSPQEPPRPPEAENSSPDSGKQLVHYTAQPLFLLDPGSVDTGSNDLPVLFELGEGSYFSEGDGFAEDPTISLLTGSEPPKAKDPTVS
# Procedure, shortened: as §1
# SPIC = target: T8, SPIC (Homo sapiens, UniProt Q8N5J4 1-248); details: protein: recombinant; tags: N-terminal GST; dsDNA, one strand shown
# T8 sequence: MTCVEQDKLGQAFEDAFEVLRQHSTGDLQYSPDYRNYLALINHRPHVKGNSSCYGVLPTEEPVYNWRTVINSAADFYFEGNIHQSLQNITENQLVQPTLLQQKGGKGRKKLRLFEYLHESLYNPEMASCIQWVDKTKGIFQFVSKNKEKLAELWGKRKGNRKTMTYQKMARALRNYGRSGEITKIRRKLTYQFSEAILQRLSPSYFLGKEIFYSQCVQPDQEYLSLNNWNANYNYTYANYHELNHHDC
# Procedure, shortened: as §1
# ELF4 = ELF4 (Homo sapiens, UniProt Q99607 1-663); details: protein: recombinant; tags: N-terminal GST; dsDNA, one strand shown
# Chain of ELF4 (Q99607 whole entry): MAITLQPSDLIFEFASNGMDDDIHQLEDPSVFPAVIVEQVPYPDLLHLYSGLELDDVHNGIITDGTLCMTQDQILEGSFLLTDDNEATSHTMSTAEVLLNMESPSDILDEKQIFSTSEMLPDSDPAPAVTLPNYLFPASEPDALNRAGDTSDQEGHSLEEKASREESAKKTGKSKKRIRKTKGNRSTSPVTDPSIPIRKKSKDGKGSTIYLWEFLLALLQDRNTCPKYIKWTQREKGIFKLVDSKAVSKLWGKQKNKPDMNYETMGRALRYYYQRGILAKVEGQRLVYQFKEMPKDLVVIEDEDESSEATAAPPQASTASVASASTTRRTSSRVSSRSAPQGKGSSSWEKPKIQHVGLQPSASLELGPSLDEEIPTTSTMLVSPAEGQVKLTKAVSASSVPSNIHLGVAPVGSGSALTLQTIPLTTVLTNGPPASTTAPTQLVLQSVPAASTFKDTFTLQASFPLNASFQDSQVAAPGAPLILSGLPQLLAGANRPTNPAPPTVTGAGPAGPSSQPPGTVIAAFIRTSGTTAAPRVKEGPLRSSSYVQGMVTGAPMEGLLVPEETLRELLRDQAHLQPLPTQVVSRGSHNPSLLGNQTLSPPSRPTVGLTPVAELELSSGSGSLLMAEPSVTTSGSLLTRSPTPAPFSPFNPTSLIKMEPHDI
# Procedure, shortened: as §1
# ELK4 = target: T9, ELK4 (Homo sapiens, UniProt P28324-2 1-405); details: protein: recombinant; tags: N-terminal GST; dsDNA, one strand shown
# T9 sequence: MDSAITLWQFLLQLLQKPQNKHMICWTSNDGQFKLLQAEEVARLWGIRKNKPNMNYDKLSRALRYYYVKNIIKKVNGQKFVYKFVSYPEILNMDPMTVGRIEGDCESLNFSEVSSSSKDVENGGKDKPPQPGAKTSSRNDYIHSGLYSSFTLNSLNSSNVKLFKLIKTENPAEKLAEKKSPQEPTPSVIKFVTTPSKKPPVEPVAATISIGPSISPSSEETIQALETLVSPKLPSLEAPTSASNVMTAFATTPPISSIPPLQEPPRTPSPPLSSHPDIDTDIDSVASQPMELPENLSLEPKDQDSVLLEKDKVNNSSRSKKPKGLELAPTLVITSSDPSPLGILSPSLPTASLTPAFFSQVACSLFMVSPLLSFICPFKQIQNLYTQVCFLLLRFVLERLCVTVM
# Procedure, shortened: as §1
# ETV2 = target: T10, ETV2 (Homo sapiens, UniProt O00321 1-342); details: protein: recombinant; tags: N-terminal GST; dsDNA, one strand shown
# T10 sequence: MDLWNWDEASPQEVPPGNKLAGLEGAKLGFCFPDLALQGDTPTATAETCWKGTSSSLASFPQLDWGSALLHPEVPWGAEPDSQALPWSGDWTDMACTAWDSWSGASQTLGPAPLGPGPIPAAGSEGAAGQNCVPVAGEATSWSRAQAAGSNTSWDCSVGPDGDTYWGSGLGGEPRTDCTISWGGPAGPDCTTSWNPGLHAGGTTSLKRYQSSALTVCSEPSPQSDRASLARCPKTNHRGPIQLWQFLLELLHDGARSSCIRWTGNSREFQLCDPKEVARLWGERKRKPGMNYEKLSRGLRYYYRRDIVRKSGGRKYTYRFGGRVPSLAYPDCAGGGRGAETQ
# Procedure, shortened: as §1
# ELF3 = target: T11, ELF3 (Homo sapiens, UniProt P78545 1-371); details: protein: recombinant; tags: N-terminal GST; dsDNA, one strand shown
# T11 sequence: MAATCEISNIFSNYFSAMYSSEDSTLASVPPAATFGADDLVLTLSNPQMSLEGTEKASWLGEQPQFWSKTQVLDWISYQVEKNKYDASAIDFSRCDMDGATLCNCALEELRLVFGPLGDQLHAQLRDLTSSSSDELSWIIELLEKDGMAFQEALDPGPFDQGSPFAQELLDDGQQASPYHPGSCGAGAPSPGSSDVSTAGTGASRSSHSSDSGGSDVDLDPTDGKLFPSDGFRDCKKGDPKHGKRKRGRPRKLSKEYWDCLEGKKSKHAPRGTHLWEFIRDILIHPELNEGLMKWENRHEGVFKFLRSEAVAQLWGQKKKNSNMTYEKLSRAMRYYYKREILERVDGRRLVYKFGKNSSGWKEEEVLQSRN
# Procedure, shortened: as §1
# CRX = CRX (Homo sapiens, UniProt O43186 1-299); details: protein: recombinant; tags: N-terminal GST; dsDNA, one strand shown
# Chain of CRX (O43186 whole entry): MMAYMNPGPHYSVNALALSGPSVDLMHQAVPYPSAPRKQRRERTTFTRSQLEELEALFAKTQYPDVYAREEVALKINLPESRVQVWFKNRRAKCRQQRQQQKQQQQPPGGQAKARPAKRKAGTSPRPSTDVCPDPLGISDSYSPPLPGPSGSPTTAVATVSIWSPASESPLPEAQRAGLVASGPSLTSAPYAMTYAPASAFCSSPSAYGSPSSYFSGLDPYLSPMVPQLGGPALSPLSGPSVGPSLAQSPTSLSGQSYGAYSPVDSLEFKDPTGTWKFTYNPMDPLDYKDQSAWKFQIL
# Procedure, shortened: as §1
# ETV1 = ETV1 (Homo sapiens, UniProt P50549 1-477); details: protein: recombinant; tags: N-terminal GST; dsDNA, one strand shown
# Chain of ETV1 (P50549 whole entry): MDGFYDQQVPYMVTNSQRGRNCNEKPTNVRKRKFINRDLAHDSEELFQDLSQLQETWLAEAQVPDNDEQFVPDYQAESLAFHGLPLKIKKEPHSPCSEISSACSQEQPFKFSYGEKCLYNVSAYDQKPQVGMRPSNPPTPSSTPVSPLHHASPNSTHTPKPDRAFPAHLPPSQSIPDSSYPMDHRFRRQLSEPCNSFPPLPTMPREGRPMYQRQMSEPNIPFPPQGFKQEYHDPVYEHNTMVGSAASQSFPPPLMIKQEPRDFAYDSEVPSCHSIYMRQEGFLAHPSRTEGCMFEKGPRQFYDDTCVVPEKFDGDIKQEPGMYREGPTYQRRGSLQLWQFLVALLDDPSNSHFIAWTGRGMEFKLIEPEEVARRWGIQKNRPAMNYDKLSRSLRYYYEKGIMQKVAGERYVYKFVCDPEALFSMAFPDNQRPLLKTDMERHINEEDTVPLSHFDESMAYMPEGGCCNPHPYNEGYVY
# Procedure, shortened: as §1
sequence,measurement,setting,value
CGTTTT,binding signal,FLI1,"1.16 fold enrichment (6-mer frequency, TF over GST control)"
same,binding signal,ELK1,"1.16 fold enrichment (6-mer frequency, TF over GST control)"
same,binding signal,GABPA,"1.34 fold enrichment (6-mer frequency, TF over GST control)"
same,binding signal,ERG,"1.36 fold enrichment (6-mer frequency, TF over GST control)"
same,binding signal,ELF1,"1.17 fold enrichment (6-mer frequency, TF over GST control)"
same,binding signal,EHF,"1.27 fold enrichment (6-mer frequency, TF over GST control)"
same,binding signal,SPI1,"1.29 fold enrichment (6-mer frequency, TF over GST control)"
same,binding signal,SPIB,"1.32 fold enrichment (6-mer frequency, TF over GST control)"
same,binding signal,ELK3,"1.12 fold enrichment (6-mer frequency, TF over GST control)"
same,binding signal,FEV,"1.19 fold enrichment (6-mer frequency, TF over GST control)"
same,binding signal,ETV5,"1.21 fold enrichment (6-mer frequency, TF over GST control)"
same,binding signal,HSF1,"1.12 fold enrichment (6-mer frequency, TF over GST control)"
same,binding signal,SPIC,"1.29 fold enrichment (6-mer frequency, TF over GST control)"
same,binding signal,ELF4,"1.16 fold enrichment (6-mer frequency, TF over GST control)"
same,binding signal,ELK4,"1.22 fold enrichment (6-mer frequency, TF over GST control)"
same,binding signal,ETV2,"1.35 fold enrichment (6-mer frequency, TF over GST control)"
same,binding signal,ELF3,"1.08 fold enrichment (6-mer frequency, TF over GST control)"
same,binding signal,CRX,"1.04 fold enrichment (6-mer frequency, TF over GST control)"
same,binding signal,ETV1,"1.17 fold enrichment (6-mer frequency, TF over GST control)"
